Inconclusive results are not listed. The source made the active and inactive calls. Calls follow the shape of the dose curve; as a rule, active = well fitted curve in the direction sought with a large enough effect in the repeat runs; inconclusive = weak or mixed curves; inactive = no such curve, though single readings can be large; an effect the other way counts as inactive or inconclusive.
Assays:
[1] = target: Cytochrome P450 2D6 (Homo sapiens) (UniProt P10635); test: Cytochrome P450 family 2 subfamily D member 6 (CYP2D6) small molecule antagonists: luciferase biochemical (cell-free) qHTS assay (AID 1645840); conditions: P450-Glo CYP2D6 enzyme, luciferin luminescence, 1 h; series mostly up to 57.4 µM
Chain of Cytochrome P450 2D6 (Homo sapiens) (P10635 whole entry, looked up): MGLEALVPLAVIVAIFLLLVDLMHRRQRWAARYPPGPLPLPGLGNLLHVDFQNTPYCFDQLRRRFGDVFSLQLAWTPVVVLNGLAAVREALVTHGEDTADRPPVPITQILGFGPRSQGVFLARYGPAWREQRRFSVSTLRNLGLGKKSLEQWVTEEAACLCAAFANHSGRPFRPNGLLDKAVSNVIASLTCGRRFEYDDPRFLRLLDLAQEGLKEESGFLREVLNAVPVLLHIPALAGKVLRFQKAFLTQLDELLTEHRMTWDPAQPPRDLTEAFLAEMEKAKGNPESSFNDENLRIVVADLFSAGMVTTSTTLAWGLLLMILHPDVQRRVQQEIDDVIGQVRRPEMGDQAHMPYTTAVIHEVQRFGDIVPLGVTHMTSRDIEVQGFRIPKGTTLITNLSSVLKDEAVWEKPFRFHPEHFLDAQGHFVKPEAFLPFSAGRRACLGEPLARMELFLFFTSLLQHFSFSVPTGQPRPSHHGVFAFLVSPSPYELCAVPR
How it was run: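 P450-Glo CYP2D6 system: proluciferin substrate converted by enzyme to luciferin, read by luminescence proportional to activity. Enzyme-substrate mix with compound 10 min at room temperature, then NADPH regeneration 1 h before detection reagent.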

[2] = target: Cytochrome P450 2C9 (Homo sapiens) (UniProt P11712); test: Cytochrome P450 family 2 subfamily C member 9 (CYP2C9) small molecule antagonists: luciferase biochemical (cell-free) qHTS assay (AID 1645842); conditions: P450-Glo CYP2C9 enzyme assay, luciferin luminescence; series mostly up to 57.4 µM
Chain of Cytochrome P450 2C9 (Homo sapiens) (P11712 whole entry, looked up): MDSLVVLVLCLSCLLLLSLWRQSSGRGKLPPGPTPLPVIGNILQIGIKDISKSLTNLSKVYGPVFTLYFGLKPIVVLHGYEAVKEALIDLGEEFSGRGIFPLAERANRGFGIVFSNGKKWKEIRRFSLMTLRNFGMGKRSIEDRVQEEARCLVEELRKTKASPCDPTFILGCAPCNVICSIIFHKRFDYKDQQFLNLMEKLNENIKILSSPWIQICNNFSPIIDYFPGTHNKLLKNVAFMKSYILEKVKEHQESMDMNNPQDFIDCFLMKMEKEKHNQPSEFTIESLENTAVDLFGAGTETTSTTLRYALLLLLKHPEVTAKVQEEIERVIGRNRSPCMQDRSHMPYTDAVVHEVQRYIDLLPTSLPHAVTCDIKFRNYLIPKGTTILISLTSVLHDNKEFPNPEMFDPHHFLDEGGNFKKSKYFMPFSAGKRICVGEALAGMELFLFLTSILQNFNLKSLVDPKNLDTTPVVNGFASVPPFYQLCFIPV
How it was run: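 P450-Glo CYP2C9 system: proluciferin substrate with enzyme in mix containing 0.4% BSA, 10 min at room temperature, then NADPH regeneration solution added and incubated 1 h at 37C. Detection reagent stopped reaction; luminescence read after 20 min as RLU.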
Also: nearly all actives have a fitted effect of over 55% in size.
Potency is read from the fitted curve at half-maximal effect.

Structure (SMILES) | Potency [1] | Potency [2]
O=c1c2c(on1Cc1ccccc1)CCNCC2 | inactive | 10.7 µM (active)
CC(=O)c1ccc(NC(=O)C2CCN(c3nnc(C)c4c(C)n(-c5ccccc5)nc34)CC2)cc1 | 12 µM (active) | 7.56 µM (active)
CN(C)[S+](=O)([O-])c1ccc([S+](=O)([O-])N(Cc2cccs2)Cc2ccccc2Cl)cc1 | 1.9 µM (active) | 3.79 µM (active)
Cc1ccn2c(Nc3ccccc3C)c(-c3ccccn3)nc2c1 | 19 µM (active) | 0.952 µM (active)
COc1cccc(CNCc2cccn2-c2nnc(N3CCN(c4ccccc4)CC3)s2)c1 | 3.38 µM (active) | 9.52 µM (active)
COC(=O)Cc1ccc(NC(=O)C2=C(C)NC(Nc3nc4ccccc4o3)=NC2c2ccccc2Cl)cc1 (stereo not given) | inactive | 0.756 µM (active)
CCc1ccc(-c2nc(CSCC(=O)NCc3ccc(C)cc3)c(C)o2)cc1 | 15.1 µM (active) | 2.68 µM (active)
COc1ccc(Cn2c(SCc3ccc(C(=O)NC4CCCC4)cc3)nc3ccncc32)cc1 | 6.01 µM (active) | 0.674 µM (active)
Cc1ccc(S(=O)(=O)N2CCc3cc(C(=O)Nc4ccc(C(F)(F)F)cc4)ccc32)cc1 | inactive | 1.51 µM (active)
CN(C)S(=O)(=O)n1cc(/C=C(\NC(=O)c2ccccc2)C(=O)NCCCn2ccnc2)c2ccccc21 | 0.0535 µM (active) | 0.213 µM (active)
COC(=O)c1cc(S(C)(=O)=O)ccc1OC | inactive | inactive
Cc1cccc(C)c1NC(=O)Cn1cc(C(=O)c2ccco2)c2ccccc21 | 9.52 µM (active) | 3.79 µM (active)
CC1(C#N)CCN(c2c(C(=O)N3CCN(C(=O)N4CCCC4)CC3)cnc3c(F)cc(F)cc23)CC1 | inactive | 12 µM (active)
Cc1cccc(NC(c2ccccc2C)c2ccc3ccc(C)nc3c2O)n1 (stereo not given) | inactive | 6.74 µM (active)
Cc1ccc(Cn2c(CN3CCC(C(=O)NCCc4ccccc4)CC3)cc3ccccc32)cc1 | 0.0477 µM (active) | 2.13 µM (active)
COc1ccc(C(=O)Oc2ccc(C(c3c(C)[nH][nH]c3=O)c3c(C)[nH][nH]c3=O)cc2OC)cc1 | inactive | 3.38 µM (active)
O=C(CSc1nccn1Cc1ccc(F)cc1)Nc1nc2ccccc2s1 | 10.7 µM (active) | 7.56 µM (active)
COc1ccc(NC(=O)c2nc(SCc3ccc(F)cc3)ncc2Cl)cc1 | inactive | 3.38 µM (active)
Cc1ccc(S(=O)(=O)Nc2nc3n(n2)C(c2ccc(F)cc2)C=C(c2ccccc2)N3)cc1 (stereo not given) | inactive | inactive
Cc1ccc(C)c(NC(=O)Cn2cc(C(=O)c3ccco3)c3ccccc32)c1 | 0.425 µM (active) | inactive
CCOC(=O)C1=C(O)c2ccccc2S(=O)(=O)N1C | inactive | inactive
CCOc1cc(CNC(=O)c2ccc(C)c(NC(=O)c3nsc4ccccc34)c2)ccc1OC | inactive | 1.51 µM (active)

Structure (SMILES) | Potency [1] | Potency [2]
Oc1c(C(c2ccc(Cl)cc2Cl)N2CCN(Cc3ccccc3)CC2)sc2nc(-c3ccco3)nn12 (stereo not given) | 7.56 µM (active) | 6.01 µM (active)
CN1C(=O)NC(Cc2c[nH]c3c(Cl)cccc23)C1=O (stereo not given) | inactive | 13.5 µM (active)
Cc1ccc(Cn2c(SCc3ccc(C(=O)N4CCCCCC4)cc3)nc3ccncc32)cc1 | 7.56 µM (active) | inactive
Cc1ccc(OCC(=O)Nc2cccc(OCc3cc(=O)n4cccc(C)c4n3)c2)cc1C | inactive | 0.756 µM (active)
COC(=O)c1c(-c2ccc(Cl)cc2)noc1N1CCN(c2ccccc2OC)CC1 | inactive | inactive
Cc1cc(-n2c(SCc3ccccc3F)nc3[nH]ncc3c2=O)ccc1Cl | 19 µM (active) | 23.9 µM (active)
COc1ccc(CNC(=O)C2CCCN(c3nnc(C)c4c(C)n(-c5ccc(C)cc5)nc34)C2)cc1 (stereo not given) | 19 µM (active) | 2.68 µM (active)
COc1ccc(-c2nc(SCC(=O)Nc3ccc4c(c3)OCO4)c(-c3ccccc3)[nH]2)cc1 | 6.01 µM (active) | 1.2 µM (active)
CCCCCCCCCCCCCCCCNc1ccc(C(=O)O)cc1 | inactive | inactive
Cc1ccc(C)c(N2CCN(C(=O)C3CCN(S(=O)(=O)c4ccc5[nH]c(=O)oc5c4)CC3)CC2)c1 | inactive | 2.13 µM (active)
CCOc1ccc(NC(=O)Cn2cc(C(=O)c3cccs3)c3ccccc32)cc1 | inactive | 1.69 µM (active)
COc1ccc(CN(C2CCCCC2)[S+](C)(=O)[O-])cc1OC | inactive | 6.74 µM (active)
Cc1nc2c3ccccc3nc(NNC(=O)CCC(=O)N3CCN(c4ccc(F)cc4)CC3)n2n1 | inactive | 3.79 µM (active)
CCc1cccc(CC)c1-n1c(CC(C)C)c(C(=O)N2CCNCC2)cc(-c2nc(-c3ccc(Cl)cc3)cs2)c1=O | 9.52 µM (active) | 10.7 µM (active)
CC1(C)CC1C(=O)NC(=CCCCCSCC(N)C(=O)O)C(=O)O (stereo not given) | inactive | inactive
COc1ccc(-n2nc3c(N4CCCC(C(=O)NCc5ccccc5C)C4)nnc(C)c3c2C)cc1 (stereo not given) | 4.77 µM (active) | 0.477 µM (active)
NS(=O)(=O)c1ccc(Cc2c(-c3cccc(-c4ccccc4)c3)nn(-c3nc(C(=O)O)cs3)c2C2CC2)cc1 | 21.3 µM (active) | 23.9 µM (active)
CCc1ccc(OCCn2c(C3CC(=O)N(Cc4ccc(F)cc4)C3)nc3ccccc32)cc1 (stereo not given) | 3.01 µM (active) | inactive
O=C(Cn1c(=O)n(Cc2ccco2)c(=O)c2oc3ccccc3c21)Nc1ccccc1 | 0.756 µM (active) | 4.77 µM (active)
CCOc1ccc(-c2cc(NC(=O)Nc3ccccc3Cl)c(C(=O)OC)s2)cc1 | inactive | 5.35 µM (active)
CC(CCC(=O)O)C1CC[C@H]2C3[C@H](O)C[C@@H]4C[C@H](O)CCC4(C)[C@H]3C[C@H](O)C12C (stereo not given in full) | inactive | inactive
COc1ccc(C(=O)Nc2nc3ccccc3n2CCOc2ccc(Cl)cc2)cc1 | inactive | 26.8 µM (active)

Structure (SMILES) | Potency [1] | Potency [2]
Cc1cccc(NC(=O)Cn2cc(C(=O)c3ccco3)c3ccccc32)c1C | 6.01 µM (active) | 3.01 µM (active)
Cc1cccc2nc(-c3ccccn3)c(Nc3ccc(F)cc3)n12 | 10.7 µM (active) | 1.2 µM (active)
CCOC(=O)c1ccc(Nc2nc3nonc3nc2Nc2cccc(C)c2C)cc1 | 10.7 µM (active) | inactive
Cc1cccc(NC(c2ccccc2F)c2ccc3ccc(C)nc3c2O)n1 (stereo not given) | inactive | 6.01 µM (active)
Cc1ccc(C2=Nc3ccccc3N(CC(=O)Nc3ccccc3F)C(=O)C2)cc1C | 2.39 µM (active) | inactive
COc1ccccc1Nc1nc(-c2ccccc2F)nc2ccccc12 | inactive | 12 µM (active)
Cc1ccc2nc3c(cc(C#N)c(=O)n3-c3nnc(SCc4ccccc4)s3)c(=O)n2c1 | inactive | 3.79 µM (active)
Nc1ccn(C2O[C@H](CO)[C@@H](O)[C@@H]2O)c(=O)n1 (stereo not given in full) | inactive | inactive
CC1=C(C(=O)Nc2cccc(CN)c2)C(c2ccccc2Cl)N=C(Nc2nc3ccccc3o2)N1 (stereo not given) | 3.38 µM (active) | 5.35 µM (active)
CCCOCc1cc(CN2CCN(c3cccc(Cl)c3)CC2)c(O)c2ncccc12 | inactive | 6.74 µM (active)
COc1ccc(C(Nc2ccccn2)c2ccc3ccc(C)nc3c2O)cc1C (stereo not given) | 21.3 µM (active) | 2.68 µM (active)
CC1=C(C(=O)Nc2ccccc2C)C(c2cccnc2)n2nc(SCc3ccccc3)nc2N1 (stereo not given) | inactive | 2.39 µM (active)
COc1cc(=O)n2c(c1C(=O)NCc1ccc3c(c1)OCO3)CCN(C(=O)c1ccc(C)cc1C)CC2 | 10.7 µM (active) | 19 µM (active)
Cc1ccc(Cn2ccnc2SCC(=O)Nc2nc3ccccc3s2)cc1 | 10.7 µM (active) | 8.49 µM (active)
NC(=O)C[C@H](N)C(=O)O | inactive | inactive
Cc1ccnc(NC(c2cccc(O)c2)c2ccc3ccc(C)nc3c2O)c1 (stereo not given) | 13.5 µM (active) | 9.52 µM (active)
CC1(C#N)CCN(c2c(C(=O)N3CCC(C(=O)C4CC4)CC3)cnc3c(F)cc(F)cc23)CC1 | 16.9 µM (active) | 9.52 µM (active)
COc1cc(C(=O)NC(c2ccccc2Cl)c2cc(Cl)c3cccnc3c2O)cc(OC)c1OC (stereo not given) | inactive | 15.1 µM (active)
NC(=O)c1ccc(Cc2c(-c3cccc(-c4ccccc4)c3)[nH]n(-c3nc(C(=O)O)cs3)c2=O)cc1 | 23.9 µM (active) | 26.8 µM (active)
CC1=C(C(=O)NCc2cncn2C)C(c2ccccc2Cl)N=C(Nc2nc3ccccc3o2)N1 (stereo not given) | 9.52 µM (active) | 7.56 µM (active)
Cc1ccc(-n2ncc3c(NCCCn4ccnc4)ncnc32)cc1Cl | 3.79 µM (active) | 0.601 µM (active)
